# Assay results: PubChem BioAssay AID1458 (National Center for Advancing Translational Sciences (NCATS), 2008)
# Screen size: about 210,000 compounds; about 5,900 (2.8%) were called active. About 5% were inconclusive and are not listed. The call rests on the fitted dose curve; in most records, active means well fitted activation curve with a large enough effect; inconclusive means small, poorly fitted or top-dose-only effect; inactive means no such curve, though single readings can be large or run the other way. For the sample, actives were picked, then their nearest neighbours and some compounds at random.
# Assay: qHTS Assay for Enhancers of SMN2 Splice Variant Expression; further: nearly all actives have a fitted effect of over 55% in size; on activity change, positive = activation: % of control where 0% means no effect
# Details: HEK293 SMN2-luciferase splicing reporter, luminescence, 30-36 h; series mostly up to 46.1 µM; activity change, positive = activation: at the top concentration
# Method in brief: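 qHTS luciferase splicing reporter: luminescence rises when SMN2 exon 7 is included in transfected HEK293 cells. Compound exposure lasted 30-36 h at 37C, with 4.5 mM final sodium butyrate as control, followed by a ONE-Glo read.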
# Potency means the concentration at half of the fitted maximal effect.
SMILES,"activity change, positive = activation",Potency
O=C(CSCc1ccccc1)N1CCc2ccccc21,–,12.6 µM (active)
N#C/C(=C\c1cccc(F)c1)c1nc(-c2cc3c(ccc4ccccc43)oc2=O)cs1,8.31% (inactive),–
O=C(CCOc1ccccc1)NCc1ccccc1,-5.69% (inactive),–
COc1ccccc1NC(=O)CSc1oc(-c2ccco2)nc1S(=O)(=O)c1ccc(Br)cc1,2.03% (inactive),–
CC(C)C(=O)Nc1cccc(NC(=O)c2ccc([N+](=O)[O-])cc2Cl)c1,-4.89% (inactive),–
CN(C)S(=O)(=O)c1ccc2oc(SCC(=O)Nc3ccccc3F)nc2c1,–,11.2 µM (active)
COc1ccc(/C=N/Nc2nc3ccccc3c(=O)[nH]2)cc1,–,12.6 µM (active)
COc1cccc(OCC(=O)Nc2ccccc2C(N)=O)c1,–,11.2 µM (active)
Oc1ccccc1-c1nc2ccc(Cl)cn2c1Nc1ccc2c(c1)OCCO2,-1.05% (inactive),–
Cc1nc(-c2ccc(NC(=O)c3cccs3)cc2)cs1,–,3.16 µM (active)
CCOC(=O)c1c(C)[nH]c2c1-c1ccccc1C(=O)C2=O,-106% (inactive),–
COc1cccc(CNC(=O)CCC(=O)N2CC3CCCN3c3ccccc32)c1 (stereo unspecified),5.39% (inactive),–
COc1ccc(N(C)C(=O)C2CCN(S(=O)(=O)c3cc(Br)cc4c3N(C(C)=O)CC4)CC2)cc1,11.2% (inactive),–
Cc1cccc(-n2c(C)cc(/C=N/NC(N)=S)c2C)c1,2.47% (inactive),–
CCCCCn1c(=O)[nH]c2cc(C(=O)Nc3cc(C)cc(C)c3)ccc2c1=O,-0.402% (inactive),–
COc1ccc(S(=O)(=O)NCCSc2nnnn2-c2ccccc2)cc1,-43.5% (inactive),–
Cc1ccc(CNC(=O)C2CCN(S(=O)(=O)c3ccc4nc5c(c(C(=O)O)c4c3)CC(C)CC5)CC2)cc1 (stereo unspecified),4.28% (inactive),–
CCS(=O)(=O)C1=NSC2=NC(=O)/C(=C\c3cc(C)n(-c4cccc(OC)c4)c3C)C(=N)N21,5.92% (inactive),–
c1c2c(cc3sc(N4CCCCC4)nc13)OCCO2,–,0.501 µM (active)
CCn1cc(C(=O)NCc2ccccc2)c(=O)c2cc(S(=O)(=O)N3CCCCC3)ccc21,0.829% (inactive),–
Cn1c(NC(=O)c2ccc3c(c2)OCO3)cc(=O)n(C)c1=O,-6.43% (inactive),–
CCOC(=O)C(Cc1ccccc1)NC(=O)CCc1c(C)nc2c(c(C)nn2-c2ccc(C)c(C)c2)c1C (stereo unspecified),1.02% (inactive),–

SMILES,"activity change, positive = activation",Potency
Cn1c(CC(=O)Nc2ccccc2)nnc1SCC(=O)c1ccccc1,-15.5% (inactive),–
CCC1CCCCN1S(=O)(=O)c1ccc(NC(=O)c2cc(=O)c3ccccc3o2)cc1 (stereo unspecified),17% (inactive),–
COc1ccc(-c2nc(CCNC(=O)c3ccc(Br)o3)cs2)cc1,-57.5% (inactive),–
COc1cc(C(=O)N(Cc2ccc(C(C)C)cc2)C2CCS(=O)(=O)C2)cc(OC)c1OC (stereo unspecified),-5.52% (inactive),–
COc1ccc(-c2csc(NC(=O)CCCc3cccs3)n2)cc1,-8.51% (inactive),–
COc1ccc(Cl)cc1C(=O)NCc1cn(C)nc1C,1.02% (inactive),–
CCn1c(SCc2ccccc2)nc2c(c1=O)SCC2,-18.9% (inactive),–
CCOc1ccc(N(CC)C(=O)c2cc3c(=O)oc4ccccc4c3s2)cc1,8.87% (inactive),–
Cc1ccc(NC(=O)NC(C)c2c(-n3cccc3)sc(C)c2C)c(C)c1 (stereo unspecified),-3.47% (inactive),–
O=c1oc(-c2ccco2)nc2sc3c(c12)CCCCC3,–,14.1 µM (active)
COc1ccc(C(=O)CSc2nccc(=O)[nH]2)cc1,-3.01% (inactive),–
Cc1ccc(-c2nc3ccccn3c2Nc2c(C)cccc2C)o1,-0.98% (inactive),–
CCC(=O)N1N=C(c2ccc(OC)cc2)CC1c1cn(-c2ccccc2)nc1-c1cccs1 (stereo unspecified),-8.72% (inactive),–
COc1ccc2c(c1)CCc1c(C(=O)N3CCCC3)noc1-2,–,17.8 µM (active)
CCOc1ccccc1C(=O)NC1(C(F)(F)F)NC(=O)N(CCc2ccc(OC)c(OC)c2)C1=O (stereo unspecified),-22.8% (inactive),–
Cc1ccc(-c2noc(CN3CCN(Cc4ccccc4)CC3)n2)cc1,-89.9% (inactive),–
COc1cc(OC)cc(-c2nc3nc(C)c(CCC(=O)Nc4ccccc4)c(C)n3n2)c1,-8.35% (inactive),–
O=C(c1ccc(Cl)cc1)n1nc(-c2cccnc2)nc1NCc1ccc(F)cc1,1.47% (inactive),–
COc1cc2[nH]c(=O)n(Cc3ccc(C(=O)NCc4ccc(C)cc4)cc3)c(=O)c2cc1OC,12.5% (inactive),–
COc1ccc(CNc2nc(-c3ccc(Cl)cc3)nn2C(=O)c2ccccc2)cc1,5.14% (inactive),–
O=C(NCCc1ccccc1)c1ccc(OCCOc2ccccc2)cc1,-1.13% (inactive),–
CCCC(=O)Nc1nc2ccc(NC(=O)c3c(F)c(F)c(OC)c(F)c3F)cc2s1,-26.8% (inactive),–

SMILES,"activity change, positive = activation",Potency
Cn1c(=O)c2c(nc(Oc3ccc(C#N)cc3)n2Cc2ccc(Cl)cc2Cl)n(C)c1=O,-11.5% (inactive),–
Cc1cccc(NC(=O)/C=C/c2ccc3c(c2)OCO3)n1,–,2.24 µM (active)
C/C(=N/NC(=O)c1ccc(NC(=O)c2ccc(F)cc2)cc1)c1ccccc1,10.8% (inactive),–
COc1cccc2c1cc1c(=O)n(CC(=O)N3CCN(c4ccccc4)CC3)nc(C)n12,-9.99% (inactive),–
O=C(CSc1nnc(CNC(=O)c2ccccc2)n1-c1ccc(F)cc1)Nc1ccccc1F,-1.11% (inactive),–
O=C(O)c1ccc(N=NN2CCOCC2)cc1,-3.34% [at 1.84 µM] (inactive),–
O=C(CN1C(=O)COc2ccccc21)NCCN1CCc2ccccc2C1,–,7.08 µM (active)
CC(C)c1nc(-c2ccccn2)no1,-5.04% (inactive),–
Cc1ccc(C(=O)CSc2nc3ccccc3c(=O)n2N)o1,–,15.8 µM (active)
Cc1nnc(SCC(=O)N2CCc3ccccc32)n1-c1ccccc1,-11.7% (inactive),–
O=C(Nc1cccc2ccccc12)c1onc2c1CCCC2,60% (inactive),–
COc1ccc(-n2c(SCC(N)=O)nc3c(oc4ccccc43)c2=O)cc1,-12.5% (inactive),–
O=C(Nc1nnc(SCc2ccccc2)s1)c1ccco1,39.9% (inactive),–
CCCCNC(=O)c1cc(-c2ccc(Cl)c(Cl)c2)on1,3.08% (inactive),–
Cc1ccc(S(=O)(=O)NCCN2CCOCC2)cc1C,38.2% (inactive),–
COc1ccccc1OCCNC(=O)c1cc([N+](=O)[O-])cc([N+](=O)[O-])c1,5.17% (inactive),–
CCOc1c(CNCc2ccc(C(=O)O)cc2)cccc1OC,0.734% (inactive),–
COc1ccc2c(c1)C(c1cccs1)=NNC(c1cccnc1)=N2,-4.02% (inactive),–
N#CC(=C1SC=CS1)c1nc(-c2ccccc2)cs1,–,11.2 µM (active)
CCOc1ccc(CNC(=O)c2cccc(Nc3nc4ccccc4n4nnnc34)c2)cc1OC,-3.76% (inactive),–
Cc1cc(C)cc(NC(=O)Cc2csc(C)n2)c1,-8.87% (inactive),–
CCS(=O)(=O)n1nc(-c2ccccc2)nc1SCc1ccccc1,–,22.4 µM (active)
